Inconclusive results are not listed. Active and inactive are the calls of the source. Unless noted, the call rests on the fitted dose curve.
Columns and labels:
[1] = qHTS assay to identify small molecule antagonists of the vitamin D receptor (VDR) signaling pathway - cell viability counter screen (AID 743225; active means well fitted curve in the direction sought with a large enough effect in the repeat runs; an effect the other way counts as inactive or inconclusive; further: on the % scale 0 is the no-effect control and ±100 the full control effect; nearly all actives have a fitted effect of over 50% in size)
Summary of the method: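 VDR-UAS-bla HEK 293T cells were plated and incubated 4 h at 37C, then dosed with compound plus 3 nM (final) 1-alpha,25-dihydroxyvitamin D3 for 16 h. After the 2 h beta-lactamase read, viability in the same wells was read as CellTiter-Glo luminescence after 30 min at room temperature.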

[2] = qHTS assay to identify small molecule agonists of the NFkB signaling pathway (AID 1159509; active means well fitted curve in the direction sought with a large enough effect in the signal ratio in the repeat runs, not every such curve was filed as active; the % refers to the signal ratio; further: series mostly up to about 61 µM; on the % scale 0 is the no-effect control and ±100 the full control effect)
Summary of the method: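 Pathway activation was measured in ME-180 cells stably expressing beta-lactamase under NF-kB response element control. Substrate cleavage was read as the 460/530 nm emission shift after 5 hr compound incubation.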

[3] = qHTS assay to identify small molecule agonists of the NFkB signaling pathway - cell viability counter screen (AID 1159515); further: series mostly up to about 61 µM; on the % scale 0 is the no-effect control and ±100 the full control effect; nearly all actives have a fitted effect of over 55% in size
Summary of the method: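 Counter screen run alongside the NFkB-bla agonist assay: ME-180 reporter cells exposed to compounds for 5 hr, then lysed with CellTiter-Glo in the same wells. Luminescence, read after 30 min, reflects viable cells.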

[4] = qHTS assay to identify small molecule agonists of the endoplasmic reticulum stress response signaling pathway (AID 1159516; active means well fitted activation curve with a large enough effect in the signal ratio in the repeat runs, not every such curve was filed as active; the % refers to the signal ratio; further: on the % scale 0 is the no-effect control and ±100 the full control effect)
Summary of the method: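 For this screen, HeLa cells stably carrying beta-lactamase under the ER stress response element received test compounds, positive controls or DMSO for 5 hr at 37 C; B/G FRET substrate was then added and dual-wavelength emission recorded.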

[5] = qHTS assay to identify small molecule antagonists of the retinoid-related orphan receptor gamma (ROR-gamma) signaling pathway - cell viability counter screen (AID 1159520; active means well fitted curve in the direction sought with a large enough effect in the repeat runs; an effect the other way counts as inactive or inconclusive; further: nearly all actives have a fitted effect of over 50% in size; further: potency means the concentration at half of the fitted maximal effect; on activity, negative = cytotoxicity: on the % scale 0 is the no-effect control and ±100 the full control effect)
Summary of the method: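 Tet-on ROR gamma CHO cells were given compounds for 2 hr, then doxycycline hyclate at 1 uM final, and incubated 16 hr at 37 C. Viability was measured as ATP content by CellTiter-Glo luminescence.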

[6] = target: Nuclear receptor ROR-gamma (Homo sapiens) (UniProt P51449); experiment: qHTS assay to identify small molecule antagonists of the retinoid-related orphan receptor gamma (ROR-gamma) signaling pathway (AID 1159521; active means well fitted curve in the direction sought with a large enough effect in the repeat runs; an effect the other way counts as inactive or inconclusive; further: nearly all actives have a fitted effect of over 50% in size; further: potency means the concentration at half of the fitted maximal effect)
Summary of the method: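 Tet-on ROR-gamma CHO cells with ROR response element-luciferase reporter; compounds added 2 hr before 1 uM doxycycline induction, then 16 hr at 37 C. Antagonism scored as decreased ONE-Glo luminescence.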

[7] = qHTS assay to identify small molecule agonists of the AP-1 signaling pathway - cell viability counter screen (AID 1159525); further: nearly all actives have a fitted effect of over 55% in size
Summary of the method: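 Same-well cytotoxicity counter screen of the Tox21 10K library in ME-180 cells. The readout is ATP-dependent luminescence after 5 h compound treatment. Data are normalised to DMSO and tetra n-octyl ammonium bromide controls.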

[8] = qHTS assay to identify small molecule agonists of the AP-1 signaling pathway (AID 1159526); further: on the % scale 0 is the no-effect control and ±100 the full control effect
[9] = target: Retinoic acid receptor RXR-alpha (Homo sapiens) (UniProt P19793); experiment: qHTS assay to identify small molecule agonists of the RXR signaling pathway (AID 1159527); further: nearly all actives have a fitted effect of over 35% in size; further: potency means the concentration at half of the fitted maximal effect
Sequence of Retinoic acid receptor RXR-alpha (Homo sapiens) (P19793 whole entry, looked up): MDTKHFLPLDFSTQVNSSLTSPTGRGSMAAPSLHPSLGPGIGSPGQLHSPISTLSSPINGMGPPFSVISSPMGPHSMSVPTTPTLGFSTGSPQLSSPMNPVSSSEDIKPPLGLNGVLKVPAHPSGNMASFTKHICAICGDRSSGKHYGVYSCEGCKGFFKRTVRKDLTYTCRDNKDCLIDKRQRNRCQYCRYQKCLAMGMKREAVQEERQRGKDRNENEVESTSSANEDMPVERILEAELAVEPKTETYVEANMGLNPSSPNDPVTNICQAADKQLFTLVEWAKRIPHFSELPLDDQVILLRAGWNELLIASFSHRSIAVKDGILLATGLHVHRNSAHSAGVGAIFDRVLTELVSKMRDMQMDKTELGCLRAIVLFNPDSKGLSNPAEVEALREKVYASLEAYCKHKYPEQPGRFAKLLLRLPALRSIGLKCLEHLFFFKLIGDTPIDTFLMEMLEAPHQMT
Summary of the method: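 GeneBLAzer RXR-alpha-UAS-bla HEK 293T cells in 2% charcoal-stripped FBS medium were exposed to compounds for 16 hr at 37 C in agonist mode. Beta-lactamase reporter read as 460/530 nm FRET ratio after 2 hr substrate loading.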

c1ccc2sc(SSc3nc4ccccc4s3)nc2c1
inactive: Potency [1] | outcome [2] | Potency [3] | Potency [4] | activity, negative = cytotoxicity [5] -8.11% [at 19 µM] | activity change, negative = inhibition [6] 7.93% [at 19 µM] | viability change, negative = cytotoxic [7] -2.35% [at 15.8 µM] | activation [8] 15.6% [at 15.8 µM] | activation [9] -16% [at 15.8 µM]

C/C(C=O)=C\c1ccccc1
inactive: Potency [1] | outcome [2] | Potency [3] | Potency [4] | Potency [5] | Potency [6] | Potency [7] | outcome [8] | Potency [9]

CCC(Cl)CC(Cl)C(Cl)C(Cl)C(Cl)C(C)Cl (stereo not given)
inactive: viability change, negative = cytotoxic [1] 6.69% [at 15.1 µM] | activation [2] -0.489% [at 15.1 µM] | activity, negative = cytotoxic [3] 0.94% [at 15.1 µM] | activation [4] -4.87% [at 15.1 µM] | activity, negative = cytotoxicity [5] 0.516% [at 19 µM] | activity change, negative = inhibition [6] 79.2% [at 19 µM] | viability change, negative = cytotoxic [7] -14.2% [at 15.8 µM] | activation [8] 9.95% [at 15.8 µM] | activation [9] -0.0074% [at 15.8 µM]

C=C(C)C(=O)OCCC(F)(F)C(F)(F)C(F)(F)C(F)(F)C(F)(F)C(F)(F)F
inactive: outcome [2] | Potency [3] | Potency [4] | Potency [5] | Potency [6] | Potency [7] | outcome [8] | Potency [9]

CC[C@@H](CO)NCCN[C@@H](CC)CO
inactive: Potency [1] | outcome [2] | Potency [3] | Potency [4] | Potency [5] | Potency [6] | Potency [7] | outcome [8] | Potency [9]

CCC1CCC(CCC(=O)O)C1 (stereo not given)
inactive: outcome [2] | Potency [3] | Potency [4] | Potency [5] | Potency [6] | Potency [7] | outcome [8]

CC(CN(CCN(CC(C)OCCO)CC(C)OCCO)CC(C)OCCO)OCCO (stereo not given)
inactive: Potency [1] | outcome [2] | Potency [3] | Potency [4] | Potency [5] | Potency [6] | Potency [7] | outcome [8] | Potency [9]

CNCc1ccc(NC(=O)c2c[nH]c3c2C(=O)CCC3)cc1
inactive: Potency [1] | outcome [2] | Potency [3] | Potency [4] | Potency [5] | Potency [6] | Potency [7] | outcome [8] | Potency [9]

CO[C@@H]1[C@@H](OC)[C@H](C)[C@@](O)(CC(=O)O)O[C@H]1[C@H](C)[C@H]1O[C@@]2(CC[C@@](C)([C@H]3CC[C@@](C)([C@@H]4O[C@@H]([C@H]5O[C@](C)(O)[C@H](C)C[C@@H]5C)C[C@@H]4OC4C[C@H](OC)[C@@H](OC)[C@H](C)O4)O3)O2)C[C@H](O)[C@H]1C (stereo not given in full)
inactive: outcome [2] | Potency [3] | Potency [4]
active: Potency [5] 9.44 µM | Potency [6] 0.237 µM

Cc1c[nH]c2ccccc12
inactive: Potency [1] | outcome [2] | Potency [3] | Potency [4] | Potency [5] | Potency [6] | Potency [7] | outcome [8] | Potency [9]

Nc1ccc(NC(=O)c2ccc(N)cc2)cc1
inactive: outcome [2] | Potency [3] | Potency [4] | Potency [5] | Potency [6] | Potency [7] | outcome [8]

CCCCCCCCCCCC(=O)OCC(O)CO (stereo not given)
active: Potency [9] 54.9 µM
inactive: outcome [2] | Potency [3] | Potency [4] | Potency [5] | Potency [6] | Potency [7] | outcome [8]

CCCCCCC(O)CCOC(C)=O (stereo not given)
inactive: Potency [1] | outcome [2] | Potency [3] | Potency [4] | Potency [5] | Potency [6] | Potency [7] | outcome [8] | Potency [9]

O=C(c1ccccc1)c1ccc(O)cc1
inactive: Potency [1] | outcome [2] | Potency [3] | Potency [4] | Potency [5] | Potency [6] | Potency [7] | outcome [8] | Potency [9]

Nc1nc(-c2ccc([N+](=O)[O-])cc2)cs1
inactive: Potency [1] | outcome [2] | Potency [3] | Potency [4] | Potency [5] | Potency [6] | Potency [7] | outcome [8] | Potency [9]

Cc1ccc(S(=O)(=O)NC(=O)NC2CCCCC2)cc1
inactive: Potency [1] | outcome [2] | Potency [3] | Potency [4] | Potency [5] | Potency [6] | Potency [7] | outcome [8] | Potency [9]

O=C(Nc1ccc(C(=O)O)c(O)c1)c1ccccc1
inactive: Potency [1] | outcome [2] | Potency [3] | Potency [4] | Potency [5] | Potency [6] | Potency [7] | outcome [8] | Potency [9]

CS(=O)(=O)c1ccc([C@@H](C[C@H]2CCC(=O)C2)C(=O)Nc2cnccn2)cc1Cl
inactive: outcome [2] | Potency [3] | Potency [4] | Potency [5] | Potency [6] | Potency [7] | outcome [8] | Potency [9]

O=C(NC(Cc1cc(=O)[nH]c2ccccc12)C(=O)O)c1ccc(Cl)cc1 (stereo not given)
inactive: Potency [1] | outcome [2] | Potency [3] | Potency [4] | Potency [5] | Potency [6] | Potency [7] | outcome [8] | Potency [9]

CC[C@H]1OC(=O)[C@H](C)[C@@H](O[C@H]2C[C@@](C)(OC)[C@@H](O)[C@H](C)O2)[C@H](C)[C@@H](O[C@@H]2O[C@H](C)C[C@H](N(C)C)[C@H]2O)[C@](C)(O)C[C@@H](C)C(=O)[C@H](C)[C@@H](O)[C@]1(C)O
inactive: Potency [1] | outcome [2] | Potency [3] | Potency [4] | Potency [5] | Potency [6] | Potency [7] | outcome [8] | Potency [9]

CN1C(CSCC(F)(F)F)Nc2cc(Cl)c(S(N)(=O)=O)cc2S1(=O)=O (stereo not given)
inactive: Potency [1] | outcome [2] | Potency [3] | Potency [4] | Potency [5] | Potency [6] | Potency [7] | outcome [8] | Potency [9]

CCC(C)(C)C(=O)O
inactive: Potency [1] | outcome [2] | Potency [3] | Potency [4] | Potency [5] | Potency [6] | Potency [7] | outcome [8] | Potency [9]

CCOC(=O)Oc1ccc(CCNC(=O)[C@H](CCSC)NC(C)=O)cc1OC(=O)OCC
inactive: Potency [1] | outcome [2] | Potency [3] | Potency [4] | Potency [5] | Potency [6] | Potency [7] | outcome [8] | Potency [9]

c1ccc(CNc2ncnc3c2ncn3C2CCCCO2)cc1 (stereo not given)
inactive: Potency [1] | outcome [2] | Potency [3] | Potency [4] | Potency [5] | Potency [6] | Potency [7] | outcome [8] | Potency [9]

Source: PubChem BioAssay (Tox21)
